From PubChem BioAssay (NCATS)
A number with no mark means an inactive call. Results filed as inconclusive are left out. The list shows a part of the results. Calls of active or inactive are those of the source. Calls come from the whole dose curve; as a rule, active = well fitted curve in the direction sought with a large enough effect; inconclusive = small, poorly fitted or top-dose-only effect, or another doubt; inactive = no such curve, though single readings can be large; an effect the other way counts as inactive or inconclusive.

Legend:
[1] = biological target: Cytochrome P450 3A4 (Homo sapiens) (UniProt P08684); experiment: qHTS Assay for Inhibitors and Substrates of Cytochrome P450 3A4 (AID 884); note: potency is the fitted concentration of half-maximal effect; nearly all actives have a fitted effect of over 50% in size
Sequence of Cytochrome P450 3A4 (Homo sapiens) (P08684 whole entry, looked up): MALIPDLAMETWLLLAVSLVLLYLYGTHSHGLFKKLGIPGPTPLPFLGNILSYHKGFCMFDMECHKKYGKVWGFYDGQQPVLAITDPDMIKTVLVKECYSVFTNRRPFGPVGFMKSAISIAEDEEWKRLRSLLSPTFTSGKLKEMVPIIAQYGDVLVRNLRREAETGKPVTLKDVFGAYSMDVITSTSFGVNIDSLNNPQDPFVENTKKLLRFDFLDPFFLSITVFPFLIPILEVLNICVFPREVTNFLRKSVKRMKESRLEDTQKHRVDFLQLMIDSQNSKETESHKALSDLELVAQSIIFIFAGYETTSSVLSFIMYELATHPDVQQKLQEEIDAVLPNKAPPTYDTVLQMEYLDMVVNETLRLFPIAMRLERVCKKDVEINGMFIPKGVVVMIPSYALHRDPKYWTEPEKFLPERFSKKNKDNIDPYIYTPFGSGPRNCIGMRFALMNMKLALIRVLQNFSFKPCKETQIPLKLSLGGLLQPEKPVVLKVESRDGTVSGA
How it was run: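 Luminescent readout of luciferin produced by CYP3A4 (20 nM) dealkylation of Luciferin-PPXE, 25 uM (its KM). NADPH-driven reaction ran 60 min at RT after 10 min compound preincubation; data scaled to 57 uM ketoconazole as 100% inhibition.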

[2] = biological target: Lethal(3)malignant brain tumor-like protein 1 (Homo sapiens) (UniProt Q9Y468); experiment: qHTS Assay for the Inhibitors of L3MBTL1: Hit Validation (AID 540279); details: L3MBTL1 methyl-lysine binding inhibition, biochemical qHTS; note: potency is the fitted concentration of half-maximal effect; nearly all actives have a fitted effect of over 70% in size
Sequence of Lethal(3)malignant brain tumor-like protein 1 (Homo sapiens) (Q9Y468 whole entry, looked up): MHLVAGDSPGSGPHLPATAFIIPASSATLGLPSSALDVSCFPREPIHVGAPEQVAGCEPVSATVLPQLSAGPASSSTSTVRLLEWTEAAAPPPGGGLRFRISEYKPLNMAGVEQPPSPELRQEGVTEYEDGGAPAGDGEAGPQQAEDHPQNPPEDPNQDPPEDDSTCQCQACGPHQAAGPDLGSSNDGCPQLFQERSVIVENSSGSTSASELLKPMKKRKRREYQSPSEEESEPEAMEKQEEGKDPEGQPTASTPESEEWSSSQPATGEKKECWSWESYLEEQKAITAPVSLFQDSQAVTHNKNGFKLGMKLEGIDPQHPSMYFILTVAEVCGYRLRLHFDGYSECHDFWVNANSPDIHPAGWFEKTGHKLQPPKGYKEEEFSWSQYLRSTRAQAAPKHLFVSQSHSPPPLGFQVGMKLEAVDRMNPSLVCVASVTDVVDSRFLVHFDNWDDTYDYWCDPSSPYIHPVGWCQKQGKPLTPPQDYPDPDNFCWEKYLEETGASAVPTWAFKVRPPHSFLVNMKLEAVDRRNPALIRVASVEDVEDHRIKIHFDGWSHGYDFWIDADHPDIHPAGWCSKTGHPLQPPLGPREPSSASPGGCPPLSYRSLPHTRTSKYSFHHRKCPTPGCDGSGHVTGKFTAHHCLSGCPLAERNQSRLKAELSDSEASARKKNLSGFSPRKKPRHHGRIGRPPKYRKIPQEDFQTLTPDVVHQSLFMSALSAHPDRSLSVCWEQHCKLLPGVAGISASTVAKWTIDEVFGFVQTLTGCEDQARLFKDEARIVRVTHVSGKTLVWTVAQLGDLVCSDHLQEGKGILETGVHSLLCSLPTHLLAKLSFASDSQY
How it was run: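 L3MBTL1 (50 nM final) preformed 30 min with biotinylated H3(1-15)K9me1 peptide (75 nM), then compound 30 min at room temperature. Streptavidin donor and nickel chelate acceptor AlphaScreen beads (10 ug/mL each final) added for 30 min before read.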

[3] = qHTS Assay for the Inhibitors of L3MBTL1: Hit Validationin AlphaScreen Counterscreen (AID 602224)
How it was run: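 AlphaScreen signal was read after compounds, 1 nM biotin-His6 peptide and 10 ug/mL each of streptavidin donor and nickel acceptor beads incubated 30 min at room temperature in darkness, following a 15 min compound–peptide preincubation.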

[4] = biological target: DNA dC->dU-editing enzyme APOBEC-3G (Homo sapiens) (UniProt Q9HC16); experiment: qHTS for inhibitors of Vif-A3G interactions: Validation (AID 588379)
Sequence of DNA dC->dU-editing enzyme APOBEC-3G (Homo sapiens) (Q9HC16 whole entry, looked up): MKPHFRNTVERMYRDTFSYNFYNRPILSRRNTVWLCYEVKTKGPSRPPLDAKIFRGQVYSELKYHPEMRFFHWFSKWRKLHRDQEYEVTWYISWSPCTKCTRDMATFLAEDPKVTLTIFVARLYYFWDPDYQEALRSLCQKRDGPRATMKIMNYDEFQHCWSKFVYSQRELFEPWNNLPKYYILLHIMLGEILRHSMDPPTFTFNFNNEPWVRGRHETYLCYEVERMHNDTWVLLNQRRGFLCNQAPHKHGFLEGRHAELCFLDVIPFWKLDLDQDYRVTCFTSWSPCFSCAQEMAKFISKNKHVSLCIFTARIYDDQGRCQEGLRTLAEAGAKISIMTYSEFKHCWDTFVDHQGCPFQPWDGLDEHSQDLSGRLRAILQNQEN
How it was run: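 Yellow fluorescence (Ex 488, Em 500-530) of Vif-coexpressing HeLa A3G-eYFP cells, scanned by Acumen cytometer, reports blocked A3G degradation. Cells plated at 700/well overnight at 37 deg C before compound addition, then a further overnight compound incubation at 37 deg C.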

[5] = biological target: Flap endonuclease 1 (Homo sapiens) (UniProt P39748); experiment: qHTS Assay for the Inhibitors of FEN1: Confirmatory Assay for Cherry-picked Compounds (AID 720498); details: FEN1 flap cleavage, TAMRA/BHQ2 fluorogenic DNA substrate; note: potency is the fitted concentration of half-maximal effect; nearly all actives have a fitted effect of over 60% in size
Sequence of Flap endonuclease 1 (Homo sapiens) (P39748 whole entry, looked up): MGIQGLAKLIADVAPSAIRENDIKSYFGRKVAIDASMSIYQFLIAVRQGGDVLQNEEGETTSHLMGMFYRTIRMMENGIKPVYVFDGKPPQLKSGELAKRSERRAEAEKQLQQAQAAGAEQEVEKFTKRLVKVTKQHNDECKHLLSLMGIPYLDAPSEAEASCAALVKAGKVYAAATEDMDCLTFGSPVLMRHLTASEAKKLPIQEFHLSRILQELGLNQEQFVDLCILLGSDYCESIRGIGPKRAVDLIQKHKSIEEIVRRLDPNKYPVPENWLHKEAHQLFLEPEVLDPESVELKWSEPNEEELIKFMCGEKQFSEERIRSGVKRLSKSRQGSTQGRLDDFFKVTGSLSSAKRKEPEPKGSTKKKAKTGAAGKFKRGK
How it was run: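 Human FEN1 (10 nM reagent) was preincubated with compounds for 15 min at room temperature, then 50 nM final double-flap DNA substrate (5'-TAMRA flap, BHQ-2 quencher strand) was added. Fluorescence (ex 525/em 598 nm) was read at 0 and 15 min.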

## COC(=O)c1ccc(C(NC(=O)OCc2ccccc2)/C(I)=C/[C@@H](C)C(=O)NCc2ccncc2)cc1 (some centres not stated)
[1]
  Potency: 1.58 µM (active)

## CC(C)CC1(C(=O)NCCN2CCOCC2)C=CCN1C(=O)c1ccccc1 (configuration not stated)
[1]
  Potency: 12.6 µM (active)

## COC(=O)c1ccc(C(NC(=O)OCc2ccccc2)/C(C)=C/[C@@H](C)C(=O)NC2CCCCC2)cc1 (some centres not stated)
[1]
  Potency: 2 µM (active)

## CC1(C(=O)NCCCNc2ncc(C(F)(F)F)cc2Cl)C=CC2(CCCCC2)N1C(=O)c1ccccc1 (configuration not stated)
[1]
  Potency: 7.94 µM (active)

## CC(=O)N1[C@H](C)C=C[C@]1(Cc1ccccc1)C(=O)NCCN1CCOCC1
[1]
  Potency: 12.6 µM (active)

## COC(=O)CNC(=O)C1(C)C=CCN1C(=O)c1ccccc1 (configuration not stated)
[1]
  Potency: 39.8 µM (active)

## CC(=O)N1CC=CC1(C)C(=O)NCc1cc(F)cc(C(F)(F)F)c1 (configuration not stated)
[1]
  Potency: 15.8 µM (active)

## COC(=O)c1ccc(C(NC(=O)OCc2ccccc2)/C(C)=C/[C@@H](C)C(=O)N[C@@H](CO)Cc2ccccc2)cc1 (some centres not stated)
[1]
  Potency: 3.16 µM (active)

## COC(=O)[C@@H]1C[C@@]1(C)[C@@H](NC(=O)OCc1ccccc1)c1ccccc1
[1]
  Potency: 25.1 µM (active)

## C=C(N(C)C)[C@]1(C)C[C@H]1[C@H](NC(=O)CNC(=O)OCc1ccccc1)c1ccccc1
[1]
  Potency: 7.94 µM (active)

## C[C@]1(C(=O)NCC2CC2)C=C[C@@H](Cc2ccccc2)N1C(=O)c1ccccc1
[1]
  Potency: 2 µM (active)

## COC(=O)c1ccc(C(/C=C/[C@@H](C)C(=O)NCCN2CCCC2)NC(=O)OCc2ccccc2)cc1 (some centres not stated)
[1]
  Potency: 10 µM (active)

## CC(=O)N1C2(C=CC1(C)C(=O)NCc1ccccn1)CCCCC2 (configuration not stated)
[1]
  Potency: 12.6 µM (active)

## COC(=O)c1ccc(C(NC(=O)OCc2ccccc2)/C(=C/[C@@H](C)C(=O)NCC2CC2)c2cccnc2)cc1 (some centres not stated)
[1]
  Potency: 2 µM (active)

## Cc1nn(-c2ccccc2)nc1CNC(=O)C(C)Cc1ccccc1 (configuration not stated)
[1]
  Potency: 2.51 µM (active)

## CC1(C(=O)NCC2CC2)C=CC2(CCCCC2)N1C(=O)c1ccccc1 (configuration not stated)
[1]
  Potency: 7.94 µM (active)

## COC(=O)c1ccc(C(NC(=O)OCc2ccccc2)/C(F)=C/[C@@H](C)C(=O)NCCc2c[nH]c3ccc(OC)cc23)cc1 (some centres not stated)
[1]
  Potency: 1.26 µM (active)

## COC(=O)N1[C@H](C)C=C[C@]1(Cc1ccccc1)C(=O)NCCCNc1ncc(C(F)(F)F)cc1Cl
[1]
  Potency: 6.31 µM (active)

## COCCNC(=O)[C@H](C)/C=C(\c1cccnc1)C(NC(=O)OCc1ccccc1)c1ccc(C(=O)OC)cc1 (some centres not stated)
[1]
  Potency: 5.01 µM (active)

## CCCCCCN(C(=O)CCCCCN1C(=O)NC(C2CC2)C(C(=O)OCc2ccccc2)=C1C)C(C(=O)NCCCC)c1ccc(OCC(=O)OC)c(C(=O)OC)c1 (configuration not stated)
[1]
  Potency: 3.98 µM (active)

## CC(=O)N1[C@H](C)C=C[C@]1(Cc1ccccc1)C(=O)NCc1cc(F)cc(C(F)(F)F)c1
[1]
  Potency: 3.16 µM (active)

## COC(=O)c1ccc(C(NC(=O)OCc2ccccc2)/C(I)=C/[C@@H](C)C(=O)NCC2CC2)cc1 (some centres not stated)
[1]
  Potency: 3.98 µM (active)

## COC(=O)N1CC=CC1(C)C(=O)NCc1cc(F)cc(C(F)(F)F)c1 (configuration not stated)
[1]
  Potency: 15.8 µM (active)

## COC(=O)c1ccc(C(NC(=O)OCc2ccccc2)/C(=C/[C@@H](C)C(=O)NCc2ccc(S(C)(=O)=O)cc2)c2cccnc2)cc1 (some centres not stated)
[1]
  Potency: 2 µM (active)

## O=C(COC(=O)c1ccc(F)cc1F)Nc1ncccn1
[2]
  Potency: 5.97 µM (active)
[3]
  outcome: inactive

## C[C@H]1[C@H](C)CC[C@]2(C(=O)O)CC[C@]3(C)C(=CCC4[C@@]5(C)CC[C@H](O)C(C)(C)[C@@H]5CC[C@]43C)[C@H]12 (some centres not stated)
[4]
  Potency: inactive

## COCCNC(=O)Nc1ccc2nc(-c3ccco3)c(-c3ccco3)nc2c1
[2]
  Potency: 1.89 µM (active)
[5]
  Potency: 19 µM (active)

## CC(C)(C)OC(=O)NCCCCCNC(=O)c1[nH]cnc1C(=O)Nc1nccs1
[2]
  Potency: 7.52 µM (active)
[3]
  outcome: inactive

## C1CCN2CC3CC(CN4CCCC[C@@H]34)C2C1 (some centres not stated)
[4]
  Potency: inactive
